In the library only some 1.5% were active in any assay of this set; here they are far more common.
HGIII-sPLA2 inh: Inhibits HGIII-sPLA2 liposome hydrolysis, primary screen; actives 0.56% (n = 370,000); AID 743126; QFRET BODIPY PC-A2 liposome hydrolysis, fluorescence; Q9NZ20; inhibition, % at 12.2 µM;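 active = inhibition above mean plus 3 SD of compounds lying within the high and low control bounds, cut at about 19% in these data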;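 also: 0% = median of test compound wells and 100% = no enzyme DMSO wells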
PLC-beta3 inh: blocks human PLC-beta3 enzyme activity. Q01970. Purified PLC-beta3, fluorogenic substrate, fluorescence. inhibition, % at 12.2 µM. actives 0.18% (n = 370,000); in the data active = inhibition above about 11%;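 also: 0% = median of compound wells on plate and 100% = full blocker control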
PLC-gamma1 inh: PLC-gamma1 (human) inhibition, primary screen | purified PLC-gamma1, fluorogenic substrate, fluorescence | inhibition, % at 12.2 µM | actives 0.84% (n = 370,000) | AID 720700; in the data active = inhibition above about 9.5%
DAGLB inh: diacylglycerol lipase beta (human) inhibition; Q8NCG7; HEK293T DAGLB membrane lysate, EnzChek fluorogenic substrate; inhibition, % at 5.17 µM; actives 0.059% (n = 340,000); AID 504411; in the data active = inhibition above about 34%;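 also: 0% = enzyme with vehicle and 100% = wells lacking enzyme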
* = called active by the depositor; i = inactive; · = no result shown; ! = not active in a repeat.

SMILES | HGIII-sPLA2 inh | PLC-beta3 inh | PLC-gamma1 inh | DAGLB inh
O=C1C2C3C=CC(C3)C2C(=O)N1c1cccc2cccnc12 (stereo not drawn) | 2 | 1 | 2 | -2
CC(C)Oc1ccc(CSc2ncn[nH]2)cc1 | -24 | 0 | 1 | ·
C[C@@H]1COc2cc(N3CCN(Cc4ccccc4F)CC3)ccc2S(=O)(=O)N1 | 3 | 5 | 9.8* | ·
CCCCCCS(=O)[C@H]1CS(=O)(=O)C[C@@H]1S(=O)CCCCCC (stereo partly drawn) | -1 | 11* | 3 | -2
O=C1C=CC(=O)C(CNc2ccc(C(=O)OCc3ccccc3)cc2)=C1 | 26* | -15 | -10 | 6
CCCn1nc([N+](=O)[O-])c(C(C#N)c2nc3ccccc3o2)c(Cl)c1=O (stereo not drawn) | 3 | 0 | 2 | 70*
N/C(=N\N=C\c1cccs1)SC1CC(=O)N(c2cccc([N+](=O)[O-])c2)C1=O (stereo not drawn) | 4 | 1 | 0 | 1
O=C(O)c1ccc2c(c1)C(=O)N(CCC1=CCCCC1)C2=O | 2 | -1 | 13* | 4
CCCC(=O)N1CCC[C@]2(CC[C@@H](CCC#N)O2)C1 | 11 | 1 | -3 | ·
O=C(NCC(c1cccs1)N1CCOCC1)c1ccc([N+](=O)[O-])cc1 (stereo not drawn) | 4 | 2 | 1 | 0
Cc1oc2ccc(OC(C(=O)O)c3ccccc3)cc2c1C(=O)O (stereo not drawn) | 0 | 6 | 9.9* | -1
O=C(Nc1nc2ccccc2[nH]1)c1ccc(Br)o1 | 35* | -18 | -10 | 0
Cc1ccc(Cn2cc(CN3[C@@H](CC(C)C)COc4cc(Br)ccc4S3(=O)=O)nn2)cc1 | 14 | -1 | 0 | ·
N#Cc1ccc(-c2csc(NNC(=O)c3ccccc3)n2)cc1 | 39* | -15 | -9 | 2
CC1CCN(c2ccc(C(=O)O)cc2NS(=O)(=O)c2ccc(Cl)s2)CC1 | -8 | -3 | -4 | ·
O=C(C[C@@H]1C[C@@H]2c3cc(NS(=O)(=O)c4ccc(F)cc4)ccc3O[C@@H]2[C@H](CO)O1)NCc1ccc(Oc2ccccc2)cc1 | -28 | -3 | 9.6* | ·
Cc1cc(C)c2nc(NNC(=O)c3ccc(S(=O)(=O)N4CC(C)CC(C)C4)cc3)sc2c1 (stereo not drawn) | 41* | -94 | -89 | -13
COc1cccc(OC)c1OCCCCCCN1CCN(C)CC1 | 4 | -1 | 13* | -5
CCC[C@@H](CN1CCC[C@H]1CN1C(N)=NC[C@H]1CC(C)C)N1C[C@@H](Cc2ccccc2)N(CCc2ccc(Cl)c(Cl)c2)C1=N | 3 | 12* | 6 | 3
COC(=O)c1ccc2c(C3(c4c[nH]c5ccccc45)CCN(C(=O)OC(C)(C)C)CC3)c[nH]c2c1 | -27 | -60 | -38 | ·
C#CCOCCOCCOCCNc1nc(N2CCOCC2)nc(N2CCN(C(=O)[C@H]([C@@H](C)CC)n3cc(CCCN=C(N)N)nn3)CC2)n1 | -2 | 2 | 10* | -2
COC(=O)[C@]12C[C@H](CC(=O)N3CCCC3)C(=O)N(Cc3ccco3)C1=C[C@H](C(C)C)O[C@@H]2C1CC1 | -4 | -1 | -1 | ·
CC(C)c1ccc(NCCC(=O)c2cccs2)cc1 | 27* | -6 | 0 | -4
CC(C)CN(C(=O)CCNC(=O)c1ccc([N+](=O)[O-])cc1)C1CCS(=O)(=O)C1 (stereo not drawn) | 8 | 11* | 7 | -1
O=C(NCc1ccc2c(c1)OCO2)Nc1ccc(F)cc1 | -5 | -5 | 2 | -2
SMILES | HGIII-sPLA2 inh | PLC-beta3 inh | PLC-gamma1 inh | DAGLB inh
O=C(NC(=S)Nc1ccc(O)cc1)c1cncc(Br)c1 | 22* | -2 | 2 | 1
CC1(C)Oc2cc(N)c([N+](=O)[O-])cc2O1 | -4 | 10 | 32* | -1
Cc1ccc(NC2CCCN(C(=O)CCN3CCCCO3)C2)cc1C (stereo not drawn) | 3 | 3 | 12* | 1
O=C(NCCc1nc2ccccc2[nH]1)c1ccc(Br)o1 | -1 | -9 | 0 | 4
CN1C(=O)C[C@@](C#N)(C(=O)N2CCOCC2)[C@H]1c1ccccc1 | 1 | 3 | 0 | ·
CC1(C)N=C(N)N=C(N)N1c1ccc(CCCCc2ccccc2)cc1 | -3 | 4 | 11* | -3
COC(=O)[C@]12C[C@H](CC(=O)NCc3ccc(OC)c(OC)c3)C(=O)N(Cc3ccco3)C1=C[C@H](C(C)(C)C)O[C@@H]2C | -4 | 2 | -1 | ·
CCCn1c(N)c(N(CCOC)C(=O)c2ccccc2F)c(=O)[nH]c1=O | 3 | 0 | 3 | -2
CC(=O)Nc1ccc(NC(=O)c2cc(S(=O)(=O)N3CCCCC3)ccc2C)cc1 | -7 | 7 | -2 | -1
O=C(O)c1cccc(N2C(=O)C=CC2=O)c1 | -3 | -3 | -1 | -6
C[C@H]1[C@H](NCc2cccnc2)CC[C@@]23CCCN2C(=O)CCC[C@@H]13 | -1 | 2 | -3 | ·
COc1ccc2cc(-c3cn(C(=O)N(c4ccccc4)c4ccccc4)nn3)ccc2c1 | -7 | 5 | 1 | ·
CCOC(=O)C(C(C)=O)c1nc(C)nc2c1nnn2Cc1ccccc1Cl (stereo not drawn) | 6 | 2 | 13* | 2
CC1(C)CC(Cc2ccc(C(=O)c3ccccc3)cc2)N(C(=O)OC(C)(C)C)N1 (stereo not drawn) | 0 | 9 | 11* | -3
Cc1ccc(-n2c(SCC(=O)Nc3ccc(OCc4ccccc4)cc3)nnc2-c2ccccc2)cc1 | 0 | 0 | 0 | ·
CCCCNC(=O)C1(C(=O)c2ccc(OC)cc2)CC(C(=O)OCC)=NO1 (stereo not drawn) | -1 | 1 | 3 | ·
COC(=O)C1(C)NC(c2ccc(O)cc2)C2C(=O)N(c3ccc(F)cc3)C(=O)C21 (stereo not drawn) | 6 | 3 | 15* | 0
O=[N+]([O-])c1ccc(N/N=C/c2ccc(O)c(O)c2O)c(S(=O)(=O)N2CCOCC2)c1 | 3 | 0 | 11* | 22
CC(=C/C(=O)O)/C(=C\c1ccc(Br)o1)C(=O)O | 12 | -9 | 0 | -2
Cc1ccc(Cn2c(=O)n(CCC(=O)NCc3ccc4c(c3)OCO4)c(=O)c3ccccc32)cc1 | -2 | 3 | 4 | -3
CC1=NN(c2cccc(C(=O)O)c2)C(=O)/C1=C\C=C\c1ccco1 | -19 | 8 | 23* | 1
COc1cc(/C=C/C(=O)NNC(=O)c2cccc(S(=O)(=O)N(C)C)c2)cc(OC)c1OC | -2 | -19 | -20 | 1
Fc1ccccc1-c1n[nH]c(=S)n1N=Cc1cccc(OCc2ccccc2)c1 | -7 | 0 | 1 | ·
COC(=O)c1c(NC(=S)NNS(=O)(=O)c2ccc(OC)cc2OC)sc2c1CCCCCC2 | -8 | -4 | 0 | 7
CCNC(=O)N(C)[C@H]1C[C@H]2c3[nH]c4c(-c5ccccc5)cccc4c3CCN2C(=O)[C@H]1[C@H](C)O | -7 | -296 | -234 | ·
COc1ccc(C(CNC(=O)c2ccc(C)c(S(=O)(=O)N3CCOCC3)c2)N2CCCC2)cc1 (stereo not drawn) | 11 | -15 | 10* | 0
Cn1nc([N+](=O)[O-])c(C(C#N)c2ccccn2)c(Cl)c1=O (stereo not drawn) | 10 | -17 | -10 | -2
CCc1ccc(-c2cn(C3CCCCC3)c(=S)[nH]2)cc1 | 23* | -4 | 6 | -2
CC(C)C[C@H]1CN([C@@H](Cc2ccc(O)cc2)CN2CCC[C@@H]2CN2C(=O)C(=O)NC[C@@H]2Cc2ccccc2)C(=O)C(=O)N1CC1CCCCC1 | -29 | 5 | 13* | 5

Screens as filed in PubChem BioAssay.
